# From PubChem BioAssay
# HT1080 IDH1KD tx = kills HT-1080 cells with IDH1 knockdown; HT-1080 IDH1 knockdown viability, ATP luminescence, 48 h; 360,000 compounds, 2% hits; AID 686971; Potency, µM (highest dose often 46.1 µM), for the others: at the highest dose activity, negative = toxicity, usual class: cytotoxic;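 further: potency means the concentration at half of the fitted maximal effect; 0% = DMSO wells and -100% = cell-free medium wells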
#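 After a 2 h attachment period, IDH1KD HT-1080 cells took pin-transferred compound for 48 h at 37 °C; ATP-based luminescence after 10 min room-temperature reagent incubation reported viability.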
# DT40 TDP1 CPT = DT40-hTDP1 cell growth loss with CPT; chicken DT40 Tdp1-/-;hTDP1 cells + 20 nM CPT, ATP luminescence, 48 h; Potency, µM (doses to about 46.2 µM), for inactives: at the highest dose activity change, negative = growth inhibition, most hits filed as inhibitors; 420,000 compounds, 12% hits; AID 686979; further: potency means the concentration at half of the fitted maximal effect; nearly all actives have a fitted effect of over 55% in size
#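 Cell growth measured by CellTiter-Glo luminescence after a minimum 48 h, 37 C compound exposure with 20 nM CPT in Tdp1-knockout DT40 cells stably expressing hTDP1, seeded 400/well; qHTS titration format.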
# IL1B secr inh = inhibitors of inflammasome signaling (IL-1 beta secretion); THP-1 LPS/ATP IL-1B secretion, AlphaLISA, 16 h; hits give low values; activity change, % at 57.5 µM; 360,000 compounds, 4.7% hits; in the data active means activity change below about -50%; inconclusive means mostly about -30% to -49%
#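 THP-1 cells pretreated 1 hr with compounds (up to 57.5 uM final), then stimulated with LPS (250 ng/mL final) plus ATP (1.25 mM final); secreted IL-1B measured by AlphaLISA after 16 hr, decreased signal indicating inhibition.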
# HT1080-NT tox = kills 2HG-producing HT-1080-NT fibrosarcoma cells. HT-1080-NT fibrosarcoma viability, CellTiter-Glo ATP luminescence, 48 h. Potency, µM (highest dose often 46.1 µM), without a hit: at the top dose activity, negative = less viability, usual class: cytotoxic. 360,000 compounds, 1.6% hits;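 further: NT is the 2HG producing partner of a matched IDH1 knockdown line; potency means the concentration at half of the fitted maximal effect; 0% = DMSO-treated cells and -100% = media-only wells without cells; nearly all actives have a fitted effect of over 55% in size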
#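 Viability by CellTiter-Glo luminescence after 48 h compound exposure at 37C of HT-1080-NT cells (750/well, RPMI, 5% FBS). % activity scaled between DMSO wells and medium-only wells, then curve-fitted and categorized by curve class.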
# uPA generation = inhibitors of cell surface uPA generation; Potency, µM (series often up to 38.3 µM), for the others: top-dose activity change, negative = inhibition, most hits filed as inhibitors; 330,000 compounds, 0.31% hits; AID 540303; cell surface uPA generation assay, qHTS; active means well fitted inhibition curve with a large enough effect; inconclusive means small, poorly fitted or top-dose-only effect; inactive means no such curve, though single readings can be large or run the other way; tested in mouse RAW 264.7 cells; further: potency means the concentration at half of the fitted maximal effect; nearly all actives have a fitted effect of over 55% in size
# DT40 TDP1 no CPT = qHTS for Inhibitors of human tyrosyl-DNA phosphodiesterase 1 (TDP1): qHTS in cells in absence of CPT. Potency, µM (titrated, usually from 46.2 µM), without a hit: top-dose activity change, negative = growth inhibition, usual class: inhibitors. DT40 Tdp1-/- hTDP1 cells, no CPT, ATP luminescence, 48 h. AID 686978, 2013. 420,000 compounds, 15% hits; further: potency means the concentration at half of the fitted maximal effect; nearly all actives have a fitted effect of over 55% in size
#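 Cells were dispensed at 400 per well, compounds added by pin tool, plates incubated ≥48 hr at 37 °C, then CellTiter-Glo added for 30 min at room temperature before luminescence reading. Line: DT40 Tdp1-/- complemented with hTDP1; camptothecin omitted.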
# An asterisk follows results filed as active; ? = inconclusive; · = no result given; ! = repeats disagree. A selection: hits, their analogues and other compounds. The true share with any hit is near 19%. Unless noted, the call rests on the fitted dose curve; in most records, active means well fitted curve in the direction sought with a large enough effect; inconclusive means small, poorly fitted or top-dose-only effect, or another doubt; inactive means no such curve, though single readings can be large; an effect the other way counts as inactive or inconclusive. Unless noted, on the % scale 0 is the no-effect control and ±100 the full control effect.
SMILES,HT1080 IDH1KD tx,DT40 TDP1 CPT,IL1B secr inh,HT1080-NT tox,uPA generation,DT40 TDP1 no CPT
CN(C)S(=O)(=O)c1cccc(NC(=O)c2ccc(Sc3nncn3C)c([N+](=O)[O-])c2)c1,8%,?,-17,0%,4%,-19%
O=c1/c(=C\c2ccc(O)cc2)sc2nc(-c3ccccc3)c(-c3ccccc3)n12,18%,?,-57*,3%,0%,?
CCN1CCN(C(=O)CN(c2cc(OC)ccc2OC)S(C)(=O)=O)CC1,24%,1%,27,17%,2%,-19%
COc1cccc(NC(=O)CN(C)C(=O)c2cc(-c3ccc(C)o3)nc3ccccc23)c1,-14%,?,-1,-23%,-21%,21µM*
Cc1cc(C)c(NC(=O)CSc2n[nH]c(-c3ccccc3Cl)n2)c(C)c1,·,?,·,·,·,6.5µM*
COC(=O)CC/C(O)=C1\C(=O)CC(C)(C)CC1=NCCc1nc2ccccc2[nH]1,1%,?,6,-1%,13%,?
COc1cc(NS(=O)(=O)c2ccc(NC(=O)c3ccc(C(C)=O)cc3)cc2)nc(OC)n1,·,-22%,·,·,·,-17%
COc1ccc(CNC(=O)Cn2nc([N+](=O)[O-])c(Br)c2C)cc1OC,7%,-2%,25,-14%,-4%,-18%
CC[N+]1(CC)CCC(=C(c2ccccc2)c2ccccc2)C1C (stereo not drawn),·,5.3µM*,·,·,·,3.3µM*
CCCCNC(=O)c1nc(-c2cnc(C)cn2)oc1-c1ccc(Cl)cc1,15%,?,15,19%,·,?
CC(=O)n1nc(-c2ccc(Cl)cc2)nc1NCc1ccco1,?,?,-9,9%,·,?
O=C(O)c1ccc(N/N=C/C2=C(N3CCOCC3)C(=C\c3ccccc3)/CC2)cc1,15µM*,?,-9,15µM*,2%,21µM*
CCCCOc1ccccc1NC(=O)CC1Sc2ccccc2NC1=O (stereo not drawn),·,21µM*,·,·,·,?
CNC[C@H](CC1CCCCC1)NC[C@H](CO)NCC1(c2ccccc2)CC1,?,?,-27,?,-9%,21µM*
O=C(Nc1cccc(C(=O)OCc2cc(=O)n3ccsc3n2)c1)c1ccc(F)cc1,·,-24%,·,·,·,-17%
CCc1cc(C(=O)NCC2CCCO2)sc1C (stereo not drawn),5%,18%,2,0%,0%,12%
c1csc(C2=NNC(=NC3CCCCC3)SC2)c1,10%,?,-13,-11%,-7%,23µM*
Cc1ccc(Cn2c(=O)n(-c3ccccc3)c(=O)c3ccc(C(=O)NCc4ccco4)cc32)cc1,-19%,12µM*,21,-25%,-20%,?
COc1cccc(CN(C)C(=O)c2cccc(S(=O)(=O)N3CCN(Cc4ccccc4)CC3)c2)c1OC,-22%,13µM*,-14,?,-1%,16µM*
C=CCNS(=O)(=O)c1cc(S(=O)(=O)NCC=C)c(OC)cc1OC,0%,32%,-7,11%,0%,-2%
CCN1CCN(Cc2ccc(C(=O)Nc3ccc(C)c(NCc4cnc(NC(=O)OC)cn4)c3)cc2C(F)(F)F)CC1,0%,?,-16,-6%,4%,-30%
OC(c1ccc(F)c(F)c1)c1nc(-c2csc3ccccc23)cs1 (stereo not drawn),?,23µM*,4,?,·,?
CCOC(=O)c1c(C)oc(=O)c(CC)c1O,1%,1%,-5,0%,·,9%
N#Cc1cccc(C(=O)C(=O)N2CCN(c3ccccc3)CC2)c1,11%,-22%,-2,16%,·,-23%
Nc1ccc(N=Nc2ccc(O)cc2)c(N)n1,0%,21µM*,-5,-21%,-7%,15µM*
SMILES,HT1080 IDH1KD tx,DT40 TDP1 CPT,IL1B secr inh,HT1080-NT tox,uPA generation,DT40 TDP1 no CPT
CCOC(=O)C1CCCN(C(=O)c2cn(C)c(=O)c3cc(OC)c(OC)cc23)C1 (stereo not drawn),-2%,-7%,-23,0%,10%,-28%
Cc1cc(C)c2c(=O)n3c(nc2c1)C(CC(C)C)NC(=O)c1cccnc1-3 (stereo not drawn),-5%,?,-3,-5%,·,23µM*
CCN(C(=O)Cn1cnc2c1c(=O)n(C)c(=O)n2C)C1CCCCC1,0%,-3%,-10,-5%,-17%,18%
O=C(COc1coc(CN2CCN(c3cccc(Cl)c3)CC2)cc1=O)NC1CCCC1,0%,?,-1,7%,-10%,15µM*
COc1ccc(-c2ccc(CN3C(C(C)C)C(=O)N(Cc4cn(CCC5OCCCO5)nn4)CCS3(=O)=O)cc2)cn1 (stereo not drawn),6%,15µM*,22,4%,·,21µM*
O=CN(c1ccccc1)c1ccc2ccccc2c1,0%,0%,20,-12%,6%,-18%
CCCCCCCCCCCCCC(=O)OC(C)C,·,3%,·,·,·,-3%
COc1cccc(CNC(=O)c2nnc(Cc3ccc(Cl)cc3)o2)c1,·,-1%,·,·,·,-3%
COC(=O)c1c(NC(=O)c2ccc(C(=O)c3ccccc3)cc2)sc2c1CC(C)(C)NC2(C)C,10%,-14%,-4,-2%,·,?
Clc1ccc2nc(-c3ccco3)c(Cc3ccccc3)n2c1,?,16µM*,-6,?,·,?
O=S(=O)(NCc1ccc2c(c1)OCO2)c1ccc(F)c(F)c1,0%,-3%,11,-5%,0%,-5%
COc1cc(C2C(C#N)=C(SC)NC3=C2C(=O)CCC3)ccc1O (stereo not drawn),22%,4%,9,17%,1%,-5%
COc1cccc(C(=O)Nc2ccc(-n3nncc3-c3ccccc3)cc2)c1OC,·,-18%,·,·,·,-19%
COc1ccc(CN(CCC#N)CCC2(c3ccccc3)CC(C)N(C)CC2C)cc1OC (stereo not drawn),-16%,3%,-20,-7%,-2%,-16%
CC1(C)Cc2c(sc(NC(=O)COc3ccc(Cl)cc3)c2C#N)C(C)(C)N1,?,?,-70*,?,-1%,?
O=[N+]([O-])c1ccc(C[n+]2cccc3ccc4cccnc4c32)cc1,?,1.8µM*,0,?,-2%,1.6µM*
NC(=O)C1CC(=O)N(c2ccc(OCc3ccc(Cl)c(Cl)c3)cc2)C1 (stereo not drawn),-7%,23µM*,-28,-7%,·,?
Cc1ccc(S(=O)(=O)N(C)C[C@@H]2OCc3cnnn3CCCC(=O)N([C@H](C)CO)C[C@@H]2C)cc1,-1%,-16%,15,2%,·,-22%
CCN(CC)C(=O)Cn1cc(S(=O)(=O)CC(=O)NC2CCCCC2)c2ccccc21,14%,-3%,-19,0%,0%,-23%
